This passage reports cell count results from PubChem BioAssay.

Several values for one entry are separate records, joined by “and”; a condition that tells them apart may be missing. Equal values may be shown once.

The first test can be described thus: sensitizers of A549 cells to miR-34 induction, primary screen, imaging, A549 dox-inducible miR-34, nuclei and caspase counts (AID 1347080). Further: test concentration not given here. The following applies: A549 miR-34 inducible, Hoechst nuclei count, 48 h; measured here: total cells with miR-34 induction; stronger effect = lower value.
In the case of `Cn1nc(NC(=O)Cn2cc(-c3nccc4occc34)cn2)c2ccccc21`, the cell count was 7280.
On the same count and under the same terms, the result for `Cc1nn(C)cc1-c1ccnc(N2CCCN(c3ccc(F)cc3)CC2)n1` reads 3170; that for `O=c1c2nccnc2ncn1Cc1scnc1-c1ccccc1`, 8870; that for `Nc1nc(Nc2cccc(Cl)c2)sc1C(=O)c1ccc(F)cc1`, 7020.
Same read-out and setting: the result for `O=c1[nH]cnc2c1ncn2C1CCC(CO)O1` (stereo not drawn) reads 9660 and 7790; that for `Cn1nc(C(C)(C)C)cc1NC(=O)Nc1ccc(Cl)cc1`, 7030.
On to `O=C1CN(c2ncnc3sccc23)CCN1Cc1cccc(F)c1`, for which the cell count came to 4730.
The same measure, in the same setting: the result for `Nc1nc(Cl)nc2c1ncn2C1CC(O)C(CO)O1` (stereo not drawn) reads 1440 and 1620; that for `CC(=O)NCCc1ccc(S(N)(=O)=O)cc1`, 7840; that for `CC(C)(C)c1cn(C2CCN(C(=O)c3cnc4ccccc4n3)CC2)nn1`, 7870.
`Nc1nc(NCc2ccncc2)c2cn[nH]c2n1`: the cell count came out at 8290.
Still for that read-out and setting: the result for `CN1CCN(Cc2cccc(Oc3ccccc3)c2)CC1CCO` (stereo not drawn) reads 8810; that for `Cc1ccc(CN2CCN(c3ncnc4sccc34)CC2=O)cc1`, 4200; that for `O=C(O)c1ccc(-c2ccc([N+](=O)[O-])cc2Cl)o1`, 8260.
`NC(=O)c1ccccc1-c1cccc2ccccc12`: the cell count was 7950.
The same measure, in the same setting: the result for `C=CCn1cc(-c2nc3c([nH]2)c(-c2cccnc2)nn3C)c(C)n1` reads 8680; that for `CCN(CCc1ccccn1)C(=O)c1cc(-c2cnc(N)nc2)nc2c(C)cccc12`, 8640.
For the compound `COc1ncccc1C(=O)N1CCOc2ccccc21`, the cell count came out at 8450.
Still for that read-out and setting: to `Cc1nnc(NC(=O)NCC(c2ccccc2)c2ccccc2)s1` belongs 7790.
As for `COC(=O)CN1CCN(c2ncnc3sccc23)C(C)C1=O` (stereo not drawn), the cell count stood at 7880.
On the same count and under the same terms, to `COc1cccc(Cc2noc(-c3nccc4ccccc34)n2)c1` belongs 8090; to `COc1ccc2c(c1)CCN(C(=O)Nc1n[nH]c(-c3ccccc3F)n1)C2`, 7710.
With `O=C(O)c1cnc(-c2ccccc2)[nH]1`, the cell count is 8980.
Consider `O=C(c1cccc(=O)[nH]1)N(Cc1cccnc1)Cc1ccc2c(c1)OCO2`, for which the cell count came to 9470.
As to `CCN(CC)C(=O)c1c(NC(=O)c2cccs2)sc2c1CCCC2`, the cell count was determined as 1650.
On the same count and under the same terms, the result for `O=C(O)c1ccc(-c2ccccc2C(F)(F)F)o1` reads 8380; that for `COc1cc(F)c(-c2nc3c(cnn3Cc3cccs3)[nH]2)c(F)c1`, 6350.
Take `CN(C)CCc1c[nH]c2ccc(CC3COC(=O)N3)cc12` (stereo not drawn): the cell count was 9680 and 7960.
Consider `NC(N)=NC(N)=Nc1cc(C(F)(F)F)ccc1Cl`, for which the cell count stood at 7310.
As for `O=C(O)CCc1c[nH]c2ccccc12`, the cell count was 8830.
The same measure, in the same setting: to `Cn1nc(-c2cccnc2)c2[nH]c(-c3ccccc3OC(F)F)nc21` belongs 6510.
On the same count and under the same terms, to `Nc1ccn(C2CCC(CO)O2)c(=O)n1` (stereo not drawn) belongs 9800 and 8610.
On to `C=CCNC(=O)c1cccnc1-c1ccc(OC)c2ncccc12`, for which the cell count was 9130.
For the compound `OCCCc1cn(CC2CCN(c3ncnc4nc[nH]c34)CC2)nn1`, the cell count was 8820.
On the same count and under the same terms, to `O=C(O)CNC(=O)Cc1c[nH]c2ccccc12` belongs 8420; to `CC(=O)NCC1CN(c2ccc(N3CCOCC3)c(F)c2)C(=O)O1` (stereo not drawn), 6880 and 7480.
With `CSCCC(NC(C)=O)C(=O)O` (stereo not drawn), the cell count was found to be 8190.
Same read-out and setting: to `O=C1CN(c2ncnc3nc[nH]c23)CCN1CCc1ccccc1` belongs 8450; to `CCn1ncc(NC(=O)Cn2cc(-c3cccc(-n4cccn4)c3)cn2)n1`, 2160.

Staying with this test, now noted: A549 miR-34 inducible, Hoechst nuclei count, 48 h; measured here: total cells without miR-34 induction.
Consider `Cn1nc(NC(=O)Cn2cc(-c3nccc4occc34)cn2)c2ccccc21`, for which the cell count stood at 8770.
Still for that read-out and setting: the result for `Cc1nn(C)cc1-c1ccnc(N2CCCN(c3ccc(F)cc3)CC2)n1` reads 4290; that for `O=c1c2nccnc2ncn1Cc1scnc1-c1ccccc1`, 9940.
Same read-out and setting: to `Nc1nc(Nc2cccc(Cl)c2)sc1C(=O)c1ccc(F)cc1` belongs 8090; to `O=c1[nH]cnc2c1ncn2C1CCC(CO)O1` (stereo not drawn), 11100 and 8920; to `Cn1nc(C(C)(C)C)cc1NC(=O)Nc1ccc(Cl)cc1`, 8720.
With `O=C1CN(c2ncnc3sccc23)CCN1Cc1cccc(F)c1`, the cell count worked out at 5730.
The same measure, in the same setting: to `Nc1nc(Cl)nc2c1ncn2C1CC(O)C(CO)O1` (stereo not drawn) belongs 2200 and 3330.
On the same count and under the same terms, to `CC(=O)NCCc1ccc(S(N)(=O)=O)cc1` belongs 8540; to `CC(C)(C)c1cn(C2CCN(C(=O)c3cnc4ccccc4n3)CC2)nn1`, 9080.
The same measure, in the same setting: the result for `Nc1nc(NCc2ccncc2)c2cn[nH]c2n1` reads 8900; that for `CN1CCN(Cc2cccc(Oc3ccccc3)c2)CC1CCO` (stereo not drawn), 9620.
Regarding `Cc1ccc(CN2CCN(c3ncnc4sccc34)CC2=O)cc1`, the cell count stood at 4610.
Consider `O=C(O)c1ccc(-c2ccc([N+](=O)[O-])cc2Cl)o1`, for which the cell count amounted to 9440.
With `NC(=O)c1ccccc1-c1cccc2ccccc12`, the cell count worked out at 9470.
Consider `C=CCn1cc(-c2nc3c([nH]2)c(-c2cccnc2)nn3C)c(C)n1`, for which the cell count came to 9940.
On the same count and under the same terms, to `CCN(CCc1ccccn1)C(=O)c1cc(-c2cnc(N)nc2)nc2c(C)cccc12` belongs 9560.
With `COc1ncccc1C(=O)N1CCOc2ccccc21`, the cell count stood at 8420.
As to `Cc1nnc(NC(=O)NCC(c2ccccc2)c2ccccc2)s1`, the cell count came to 9310.
Turning to `COC(=O)CN1CCN(c2ncnc3sccc23)C(C)C1=O` (stereo not drawn), the cell count was 9220.
The same measure, in the same setting: the result for `COc1cccc(Cc2noc(-c3nccc4ccccc34)n2)c1` reads 8670; that for `COc1ccc2c(c1)CCN(C(=O)Nc1n[nH]c(-c3ccccc3F)n1)C2`, 8530; that for `O=C(O)c1cnc(-c2ccccc2)[nH]1`, 9570.
On the same count and under the same terms, the result for `O=C(c1cccc(=O)[nH]1)N(Cc1cccnc1)Cc1ccc2c(c1)OCO2` reads 9830.
As to `CCN(CC)C(=O)c1c(NC(=O)c2cccs2)sc2c1CCCC2`, the cell count was 1620.
Still for that read-out and setting: to `O=C(O)c1ccc(-c2ccccc2C(F)(F)F)o1` belongs 9530; to `COc1cc(F)c(-c2nc3c(cnn3Cc3cccs3)[nH]2)c(F)c1`, 7760; to `CN(C)CCc1c[nH]c2ccc(CC3COC(=O)N3)cc12` (stereo not drawn), 10700 and 8510.
On the same count and under the same terms, to `NC(N)=NC(N)=Nc1cc(C(F)(F)F)ccc1Cl` belongs 8110; to `O=C(O)CCc1c[nH]c2ccccc12`, 9860.
On the same count and under the same terms, the result for `Cn1nc(-c2cccnc2)c2[nH]c(-c3ccccc3OC(F)F)nc21` reads 7440; that for `Nc1ccn(C2CCC(CO)O2)c(=O)n1` (stereo not drawn), 10200 and 9350.
Take `C=CCNC(=O)c1cccnc1-c1ccc(OC)c2ncccc12`: the cell count is 9990.
Consider `OCCCc1cn(CC2CCN(c3ncnc4nc[nH]c34)CC2)nn1`, for which the cell count was found to be 9200.
Still for that read-out and setting: the result for `O=C(O)CNC(=O)Cc1c[nH]c2ccccc12` reads 9850; that for `CC(=O)NCC1CN(c2ccc(N3CCOCC3)c(F)c2)C(=O)O1` (stereo not drawn), 7500 and 7630.
On the same count and under the same terms, the result for `CSCCC(NC(C)=O)C(=O)O` (stereo not drawn) reads 9520.
Turning to `O=C1CN(c2ncnc3nc[nH]c23)CCN1CCc1ccccc1`, the cell count was 9080.
Still for that read-out and setting: the result for `CCn1ncc(NC(=O)Cn2cc(-c3cccc(-n4cccn4)c3)cn2)n1` reads 2470.
